Results published in PubChem BioAssay (NCI).
The panel holds about 83,000 compounds, 20% with a hit somewhere; the sample as a whole holds those more often.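 Growth was measured after 48 h exposure to one concentration of compound in 96-well plates. Values under 10 count as active.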 Calls of active or inactive are those of the source.

Legend:
Experiment in all cases: NCI-60 one-dose screen, 48 h (100 = growth as untreated, 0 = no growth, -100 = all killed)
Conditions in all cases: 10 µM unless noted
[1] = test system: SR leukemia
[2] = test system: RPMI-8226 leukemia
[3] = test system: OVCAR-8 ovarian
[4] = test system: OVCAR-5 ovarian
[5] = test system: OVCAR-4 ovarian
[6] = test system: SK-OV-3 ovarian
[7] = test system: IGROV1 ovarian
[8] = test system: OVCAR-3 ovarian
[9] = test system: HS 578T breast
[10] = test system: NCI/ADR-RES ovarian

Measured: growth

CCOC(=O)c1cc(C(=O)c2cc(OC)c(OC)c(OC)c2)n2ccc(-c3ccncc3)cc12
inactive: [1] 69.4% | [2] 56.9% | [3] 90.5% | [4] 113% | [5] 96.3% | [6] 87% | [7] 111% | [8] 109% | [9] 86.8% | [10] 99.2%

CCN(C(=O)N1CCN(c2cc3c(cc2F)c(=O)c(C(=O)O)cn3C2CC2)CC1)c1nc(-c2ccc(Cl)cc2)cs1
inactive: [2] 12.8% | [3] 14.4% | [4] 24.5% | [5] 25.7% | [8] 10.1% | [9] 20.7%
active: [1] 6.27% | [6] -11.9% | [7] -9.58% | [10] 4.67%

COc1cc(N2C(=O)[C@H](O)C2c2ccc(SC)cc2)cc(OC)c1OC (stereo not given in full)
inactive: [4] 80.3% | [5] 56.5% | [7] 31.4% | [9] 34.9% | [10] 14.2%
active: [1] 3.99% | [2] 9.69% | [3] 6.99% | [6] 3.02% | [8] -11.9%

CSc1nc2sc3c(c2c(=O)n1-c1ccc([N+](=O)[O-])cc1)CCCCC3
inactive: [1] 85.4% | [2] 99.4% | [3] 73% | [4] 87.8% | [5] 82.4% | [6] 69.5% | [7] 84.8% | [8] 103% | [9] 82.3% | [10] 89.6%

COc1ccc(CC(C#N)c2cc3ccccc3[nH]2)cc1 (stereo not given)
inactive: [1] 96.1% | [2] 71.4% | [3] 90.8% | [4] 94.1% | [5] 95.4% | [6] 94.4% | [7] 94.7% | [8] 92% | [9] 90.8% | [10] 92.8%

CO/N=C(/C)c1ccc(NC(=O)CSc2nnc(-c3ccncc3)n2-c2ccccc2)cc1
inactive: [1] 99.6% | [2] 80.8% | [4] 79.5% | [6] 24.1% | [7] 33.4% | [8] 29.3%
active: [3] 1.47% | [5] -30.7% | [9] -0.835% | [10] 0.0208%

O=CC1(C2(C=O)c3ccccc3-c3ccccc32)c2ccccc2-c2ccccc21
active: [1] -32.3% | [2] -24% | [3] -49.9% | [4] -40.9% | [5] -76.4% | [6] -65% | [7] -76.4% | [8] -74.7% | [9] -4.62% | [10] -14%
